Results on 23 compounds are retold here after the supplement of paper PMC6992640.

Assay [1] concerns HCI01 (cells of a triple-negative basal-like breast cancer xenograft). Briefly: cell viability of combination (% of vehicle); higher = less cytotoxic. The conditions noted are these: 1 µM; 72 h; partner dose: 10 nM. On the procedure:
(§1)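 PDX cells were treated for 72 h with each drug at 1 µM plus carfilzomib (10 nM; 100 nM for WHIM2). Luciferase viability is expressed as percent of vehicle.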

For assay [2], the system named is UCD52 (cells of a triple-negative basal-like breast cancer xenograft). The description is as above. The conditions noted are these: 1 µM; 72 h; partner dose: 10 nM. As to the method:
as §1

The structures appear in SMILES notation.

For `Cc1nc(Nc2ncc(C(=O)Nc3c(C)cccc3Cl)s2)cc(N2CCN(CCO)CC2)n1` + CC(C)C[C@H](NC(=O)[C@H](CCc1ccccc1)NC(=O)CN1CCOCC1)C(=O)N[C@@H](Cc1ccccc1)C(=O)N[C@@H](CC(C)C)C(=O)[C@@]1(C)CO1 [Carfilzomib], the “cell viability of combination” value is 61.3 in assay [1] and 32.4 in assay [2].
For `CN(C)CCOc1ccc(C(=C(CCCl)c2ccccc2)c2ccccc2)cc1.O=C(O)CC(O)(CC(=O)O)C(=O)O` [Toremifene Citrate] + CC(C)C[C@H](NC(=O)[C@H](CCc1ccccc1)NC(=O)CN1CCOCC1)C(=O)N[C@@H](Cc1ccccc1)C(=O)N[C@@H](CC(C)C)C(=O)[C@@]1(C)CO1 [Carfilzomib] the same measures were 103 and 70.2.
The matching figures for `CO[C@H]1C[C@@H]2CC[C@@H](C)[C@@](O)(O2)C(=O)C(=O)N2CCCC[C@H]2C(=O)O[C@H]([C@H](C)C[C@@H]2CC[C@@H](OC(=O)C(C)(CO)CO)[C@H](OC)C2)CC(=O)[C@H](C)/C=C(\C)[C@@H](O)[C@@H](OC)C(=O)[C@H](C)C[C@H](C)/C=C/C=C/C=C/1C` [Temsirolimus] + CC(C)C[C@H](NC(=O)[C@H](CCc1ccccc1)NC(=O)CN1CCOCC1)C(=O)N[C@@H](Cc1ccccc1)C(=O)N[C@@H](CC(C)C)C(=O)[C@@]1(C)CO1 [Carfilzomib]: 72.4 and 49.5.
The matching figures for `COC(=O)NC(C(=O)N1CCCC1c1ncc(-c2ccc(-c3ccc(-c4cnc(C5CCCN5C(=O)C(NC(=O)OC)C(C)C)[nH]4)cc3)cc2)[nH]1)C(C)C` (stereo unspecified) + CC(C)C[C@H](NC(=O)[C@H](CCc1ccccc1)NC(=O)CN1CCOCC1)C(=O)N[C@@H](Cc1ccccc1)C(=O)N[C@@H](CC(C)C)C(=O)[C@@]1(C)CO1 [Carfilzomib]: 70.8 and 60.4.
For the compound `C=C1C(=CC=C2CCCC3(C)C2CCC3C(C)CCCC(C)(C)O)CC(O)CC1O` (stereo unspecified) [Calcitriol] + CC(C)C[C@H](NC(=O)[C@H](CCc1ccccc1)NC(=O)CN1CCOCC1)C(=O)N[C@@H](Cc1ccccc1)C(=O)N[C@@H](CC(C)C)C(=O)[C@@]1(C)CO1 [Carfilzomib], the “cell viability of combination” value in assay [1] turned out to be 53.8; in assay [2], 38.4.
For `CO[C@H]1C[C@@H]2CC[C@@H](C)[C@@](O)(O2)C(=O)C(=O)N2CCCC[C@H]2C(=O)O[C@H]([C@H](C)C[C@@H]2CC[C@@H](O)[C@H](OC)C2)CC(=O)[C@H](C)/C=C(\C)[C@@H](O)[C@@H](OC)C(=O)[C@H](C)C[C@H](C)/C=C/C=C/C=C/1C` [Rapamycin (Sirolimus)] + CC(C)C[C@H](NC(=O)[C@H](CCc1ccccc1)NC(=O)CN1CCOCC1)C(=O)N[C@@H](Cc1ccccc1)C(=O)N[C@@H](CC(C)C)C(=O)[C@@]1(C)CO1 [Carfilzomib] the same measures were 68.3 and 49.1.
For `CC(C)CC(NC(=O)CNC(=O)c1cc(Cl)ccc1Cl)B(O)O` (stereo unspecified) + CC(C)C[C@H](NC(=O)[C@H](CCc1ccccc1)NC(=O)CN1CCOCC1)C(=O)N[C@@H](Cc1ccccc1)C(=O)N[C@@H](CC(C)C)C(=O)[C@@]1(C)CO1 [Carfilzomib] the same measures were 43.7 and 19.8.
The matching figures for `Cl.Nc1ccn(C2OC(CO)C(O)C2O)c(=O)n1` (stereo unspecified) [Cytarabine hydrochloride] + CC(C)C[C@H](NC(=O)[C@H](CCc1ccccc1)NC(=O)CN1CCOCC1)C(=O)N[C@@H](Cc1ccccc1)C(=O)N[C@@H](CC(C)C)C(=O)[C@@]1(C)CO1 [Carfilzomib]: 65.5 and 77.1.
On to `CC(=O)C1(O)Cc2c(O)c3c(c(O)c2C(OC2CC(N)C(O)C(C)O2)C1)C(=O)c1ccccc1C3=O.Cl` (stereo unspecified) [Idarubicin HCl] + CC(C)C[C@H](NC(=O)[C@H](CCc1ccccc1)NC(=O)CN1CCOCC1)C(=O)N[C@@H](Cc1ccccc1)C(=O)N[C@@H](CC(C)C)C(=O)[C@@]1(C)CO1 [Carfilzomib], for which the “cell viability of combination” value in assay [1] came out at 187; in assay [2] it was 21.1.
For `CNC(=O)c1cc(Oc2ccc(NC(=O)Nc3ccc(Cl)c(C(F)(F)F)c3)c(F)c2)ccn1.Cl` [Regorafenib hydrochloride] + CC(C)C[C@H](NC(=O)[C@H](CCc1ccccc1)NC(=O)CN1CCOCC1)C(=O)N[C@@H](Cc1ccccc1)C(=O)N[C@@H](CC(C)C)C(=O)[C@@]1(C)CO1 [Carfilzomib] the same measures were 77.7 and 52.7.
The matching figures for `CC[C@@]1(O)C(=O)OCc2c1cc1n(c2=O)Cc2cc3c(CN(C)C)c(O)ccc3nc2-1.Cl` [Topotecan HCl] + CC(C)C[C@H](NC(=O)[C@H](CCc1ccccc1)NC(=O)CN1CCOCC1)C(=O)N[C@@H](Cc1ccccc1)C(=O)N[C@@H](CC(C)C)C(=O)[C@@]1(C)CO1 [Carfilzomib]: 55.9 and 54.7.
The matching figures for `CSc1ccc2c(c1)N(CCC1CCCCN1C)c1ccccc1S2.Cl` (stereo unspecified) [Thioridazine HCl] + CC(C)C[C@H](NC(=O)[C@H](CCc1ccccc1)NC(=O)CN1CCOCC1)C(=O)N[C@@H](Cc1ccccc1)C(=O)N[C@@H](CC(C)C)C(=O)[C@@]1(C)CO1 [Carfilzomib]: 77.7 and 64.4.
In the case of `CCCCCCCCCCCCCCCCOP(=O)([O-])OCC[N+](C)(C)C` [Miltefosine] + CC(C)C[C@H](NC(=O)[C@H](CCc1ccccc1)NC(=O)CN1CCOCC1)C(=O)N[C@@H](Cc1ccccc1)C(=O)N[C@@H](CC(C)C)C(=O)[C@@]1(C)CO1 [Carfilzomib], the figures for the “cell viability of combination” value in assay [1] and in assay [2] were 75.2 and 71.6, respectively.
Consider `CN1CCCC1CCOC(C)(c1ccccc1)c1ccc(Cl)cc1.O=C(O)C=CC(=O)O` (stereo unspecified) [Clemastine Fumarate] + CC(C)C[C@H](NC(=O)[C@H](CCc1ccccc1)NC(=O)CN1CCOCC1)C(=O)N[C@@H](Cc1ccccc1)C(=O)N[C@@H](CC(C)C)C(=O)[C@@]1(C)CO1 [Carfilzomib], for which the “cell viability of combination” value amounted to 77.2 in assay [1] and 61.1 in assay [2].
For `CC1(C)Cc2c(-c3ccccc3)c(-c3ccc(Cl)cc3)c(CC(=O)O)n2C1` [Licofelone] + CC(C)C[C@H](NC(=O)[C@H](CCc1ccccc1)NC(=O)CN1CCOCC1)C(=O)N[C@@H](Cc1ccccc1)C(=O)N[C@@H](CC(C)C)C(=O)[C@@]1(C)CO1 [Carfilzomib] the same measures were 83.7 and 64.7.
For `CC1CC(=O)NN=C1c1ccc(NN=C(C#N)C#N)cc1` (stereo unspecified) [Levosimendan] + CC(C)C[C@H](NC(=O)[C@H](CCc1ccccc1)NC(=O)CN1CCOCC1)C(=O)N[C@@H](Cc1ccccc1)C(=O)N[C@@H](CC(C)C)C(=O)[C@@]1(C)CO1 [Carfilzomib] the same measures were 74.1 and 61.5.
The matching figures for `Cl.OC(CNCC(O)C1CCc2cc(F)ccc2O1)C1CCc2cc(F)ccc2O1` (stereo unspecified) [Nebivolol] + CC(C)C[C@H](NC(=O)[C@H](CCc1ccccc1)NC(=O)CN1CCOCC1)C(=O)N[C@@H](Cc1ccccc1)C(=O)N[C@@H](CC(C)C)C(=O)[C@@]1(C)CO1 [Carfilzomib]: 72.5 and 64.3.
As for `Clc1ccc(COC(Cn2ccnc2)c2ccc(Cl)cc2Cl)c(Cl)c1.O=[N+]([O-])O` (stereo unspecified) [Miconazole Nitrate] + CC(C)C[C@H](NC(=O)[C@H](CCc1ccccc1)NC(=O)CN1CCOCC1)C(=O)N[C@@H](Cc1ccccc1)C(=O)N[C@@H](CC(C)C)C(=O)[C@@]1(C)CO1 [Carfilzomib], the “cell viability of combination” value was found to be 87.1 in assay [1] and 59.3 in assay [2].
For `COC(=O)c1ccc2c(c1)NC(=O)C2=C(Nc1ccc(N(C)C(=O)CN2CCN(C)CC2)cc1)c1ccccc1` [Nintedanib (BIBF 1120)] + CC(C)C[C@H](NC(=O)[C@H](CCc1ccccc1)NC(=O)CN1CCOCC1)C(=O)N[C@@H](Cc1ccccc1)C(=O)N[C@@H](CC(C)C)C(=O)[C@@]1(C)CO1 [Carfilzomib] the same measures were 76.4 and 37.5.
For `CC[C@@H]1/C=C(\C)C[C@H](C)C[C@H](OC)[C@H]2O[C@@](O)(C(=O)C(=O)N3CCCC[C@H]3C(=O)O[C@H](/C(C)=C/[C@@H]3CC[C@H](Cl)[C@H](OC)C3)[C@H](C)[C@@H](O)CC1=O)[C@H](C)C[C@@H]2OC` [Pimecrolimus] + CC(C)C[C@H](NC(=O)[C@H](CCc1ccccc1)NC(=O)CN1CCOCC1)C(=O)N[C@@H](Cc1ccccc1)C(=O)N[C@@H](CC(C)C)C(=O)[C@@]1(C)CO1 [Carfilzomib] the same measures were 95.7 and 49.2.
The matching figures for `CC1=C(C(=O)OC(C)C)C(c2cccc([N+](=O)[O-])c2)C(C(=O)OC2CN(C(c3ccccc3)c3ccccc3)C2)=C(N)N1` (stereo unspecified) [Azelnidipine] + CC(C)C[C@H](NC(=O)[C@H](CCc1ccccc1)NC(=O)CN1CCOCC1)C(=O)N[C@@H](Cc1ccccc1)C(=O)N[C@@H](CC(C)C)C(=O)[C@@]1(C)CO1 [Carfilzomib]: 112 and 46.6.
For the compound `Clc1ccc(CSC(Cn2ccnc2)c2ccc(Cl)cc2Cl)cc1.O=[N+]([O-])O` (stereo unspecified) [Sulconazole Nitrate] + CC(C)C[C@H](NC(=O)[C@H](CCc1ccccc1)NC(=O)CN1CCOCC1)C(=O)N[C@@H](Cc1ccccc1)C(=O)N[C@@H](CC(C)C)C(=O)[C@@]1(C)CO1 [Carfilzomib], the “cell viability of combination” value in assay [1] turned out to be 93.5; in assay [2], 62.1.
For `CC(C)c1nc(CN(C)C(=O)NC(C(=O)NC(Cc2ccccc2)CC(O)C(Cc2ccccc2)NC(=O)OCc2cncs2)C(C)C)cs1` (stereo unspecified) [Ritonavir] + CC(C)C[C@H](NC(=O)[C@H](CCc1ccccc1)NC(=O)CN1CCOCC1)C(=O)N[C@@H](Cc1ccccc1)C(=O)N[C@@H](CC(C)C)C(=O)[C@@]1(C)CO1 [Carfilzomib] the same measures were 73 and 65.6.
